# In PubChem BioAssay:
# Values joined by “and” are separate entries in the source; they are usually repeats but may differ in a detail not shown here. Identical values can stand only once. Results filed as inconclusive are left out. Active and inactive are the calls of the source. Unless noted, cut-off not given; nearly all actives show AC50 up to about 26 µM.
# How the values were obtained:
# [1] = system: Aerobactin synthetase IucA (Klebsiella pneumoniae); assay: inhibition of K. pneumoniae IucA enzyme – biochemical, Tocris library, absorbance (AID 1345561; call rule not given here;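 further: 100% = enzyme without compound and 0% = no enzyme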); details: purified IucA enzyme assay, absorbance (OD) read-out; stronger effect = lower value;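 tested at 8 µM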
# [2] = viability loss in pontine glioma line – cell-based, SU-DIPG-XVII, MIPE5.0, CellTiter-Glo, qHTS, dose response (AID 1347060); details: CellTiter-Glo ATP luminescence;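 on AC50: cells exposed to compound for 48 hours before viability readout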
# [3] = viability loss in pontine glioma line – cell-based, JHH-DIPG-1, MIPE4.0, CellTiter-Glo, qHTS, dose response (AID 1347062; cut-off not given, nearly all actives have AC50 up to about 27 µM;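 on AC50: cells exposed to compound for two days before readout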); details: JHH-DIPG-1 viability, CellTiter-Glo ATP luminescence
# [4] = viability loss with induced miR-34 in A549 – imaging, A549 dox-inducible miR-34, nuclei and caspase counts, primary screen (AID 1347080;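 active means compounds whose cell count with miR-34 switched on is under 0.7 times the count with it off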); details: A549 miR-34 inducible, Hoechst nuclei count, 48 h
# [5] = galactose survival enhancers in mitochondrial complex I cybrids – cell-based, galactose medium, ATP luminescence, primary screen (AID 1645843;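 active means z-score of at least 1.8 in each of two replicates, scored against plate mean and spread of sample wells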;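 further: positive z means more ATP and so rescue of galactose-driven cybrid death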); details: complex I mutant cybrid cells, 72 h, stronger effect = higher value
# [6] = P. berghei load reduction in hepatocytes – cell-based, HepG2, luciferase luminescence, HepG2 viability, primary screen (AID 624349; in the data active means parasite load remaining mostly below about 12%, no sharp cut-off; inactive means mostly above about 10%;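 further: 100% = mean of DMSO negative control wells on the same plate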); details: P. berghei liver stage in HepG2, luciferase luminescence, concentration not given here; parasite load remaining: stronger effect = lower value; viability: measured here: HepG2 viability without parasites
# [7] = system: Hepatitis C virus NS3 helicase; assay: blockers of NS3h binding to ssDNA – biochemical, fluorescence polarization, LOPAC1280 library, primary screen (AID 687035; in the data active means inhibition above about 37%); details: Purified HCV NS3 helicase, Cy5-dT15 ssDNA binding fluorescence polarization; stronger effect = higher value; concentration not given here
# [8] = compounds altering Cy5-DNA-NS3h complex signal – biochemical, LOPAC1280, artefact control for HCV NS3 helicase inhibitor project (AID 687037; call rule not given here); details: Cy5-DNA-NS3h complex fluorescence interference counterscreen
# [9] = viability loss in pontine glioma line – cell-based, SU-DIPG-IV, MIPE4.0, CellTiter-Glo, qHTS, dose response (AID 1347063; cut-off not given, nearly all actives have AC50 up to about 30 µM;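 further: compound exposure lasted 48 hours before the viability readout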); details: CellTiter-Glo ATP luminescence
# [10] = viability loss in pontine glioma line – cell-based, SU-DIPG-XIII, MIPE5.0, CellTiter-Glo, qHTS, dose response (AID 1347064; cut-off not given, nearly all actives have AC50 up to about 23 µM;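 on AC50: cells exposed to compound for 48 hours before the viability read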); details: CellTiter-Glo ATP luminescence
# [11] = viability loss in pontine glioma line – cell-based, SU-DIPG-XXV, MIPE5.0, CellTiter-Glo, qHTS, dose response (AID 1347065); details: CellTiter-Glo ATP luminescence;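 further: cells exposed to compound for 48 hours before ATP readout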
# [12] = growth inhibition of DIPG cells – cell-based, MIPE4.0 library, CellTiter-Glo luminescence, qHTS (AID 1347066; cut-off not given, nearly all actives have AC50 up to about 30 µM;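 further: cells exposed to compound for 48 hours before readout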); details: SU-DIPG-VI viability, CellTiter-Glo ATP luminescence
# [13] = JHH-DIPG-1 glioma cell viability, MIPE5.0 library, CellTiter-Glo luminescence, qHTS (AID 1347067); details: JHH-DIPG-1 glioma viability, CellTiter-Glo ATP luminescence;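 further: cells exposed to compound for 48 hours before readout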
# [14] = growth inhibition of DIPG cells – cell-based, MIPE5.0 library, qHTS (AID 1347068; cut-off not given, nearly all actives have IC50 up to about 30 µM;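 on IC50: cells exposed to compound for 48 hours before viability readout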); details: SU-DIPG-XXV viability
# [15] = MELAS cybrid and Rieske KO viability enhancers – cell-based, MELAS cybrids, Rieske KO mouse fibroblasts, CellTiter-Glo, primary screen (AID 1508586;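 active means mean z-score across replicates of 1.96 or higher in either the MELAS or the Rieske mutant cell line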;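 further: z relative to plate mean and SD of compound and empty wells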); details: low glucose
# [16] = stronger effect = lower value, cell number ratio, induced over uninduced
# [17] = measured here: relative caspase fold change +Dox/-Dox
# [18] = measured here: total cells with miR-34 induction, stronger effect = lower value
# [19] = measured here: total cells without miR-34 induction
structure (smiles),measurement,setting,value
Cc1[nH]c(/C=C2\C(=O)Nc3ccccc32)c(C)c1CCC(=O)O,remaining activity,[1],95.9% (inactive)
same,AC50,[2],16.6 µM (active)
same,AC50,[3],16.6 µM (active)
same,fold change,[4]; [16],0.887 (inactive)
same,fold change,[4]; [17],1.48
same,cell count,[4]; [18],5970
same,cell count,[4]; [19],6730
same,z-score,[5],0.51 (inactive)
Oc1ccc2ccccc2c1SSc1c(O)ccc2ccccc12,parasite load remaining,[6],35.3% (inactive)
same,viability,[6],87.1%
same,inhibition,[7],3% (inactive)
same,fluorescence ratio (interference),[8],1 (inactive)
same,remaining activity,[1],112% (inactive)
same,AC50,[2],14.8 µM (active)
same,AC50,[3],23.5 µM (active)
same,AC50,[9],18.7 µM (active)
same,AC50,[10],14.8 µM (active)
same,AC50,[11],11.8 µM (active)
same,AC50,[12],23.5 µM (active)
same,AC50,[13],10.5 µM (active)
same,outcome,[14],inactive
same,fold change,[4]; [16],0.974 (inactive) and 0.952 (inactive) and 0.85 (inactive)
same,fold change,[4]; [17],1 and 0.368 and 2.34
same,cell count,[4]; [18],7700 and 7960 and 7720
same,cell count,[4]; [19],7910 and 8360 and 9070
same,z-score,"[15]; MELAS cybrid survival, CellTiter-Glo 48 h, stronger effect = higher value",2.05 (active)
same,z-score,"[15]; Rieske KO mouse fibroblast survival, CellTiter-Glo 72 h",-0.0374
same,z-score,[5],-1.38 (inactive) and -0.86 (inactive)
Cc1cc(I)ccc1Nc1c(C(=O)NOCC2CC2)cc(F)c(F)c1F,parasite load remaining,[6],55.5% (inactive)
same,viability,[6],67.8%
same,remaining activity,[1],104% (inactive)
same,AC50,[2],5.9 µM (active)
same,AC50,[10],6.61 µM (active)
same,AC50,[11],9.34 µM (active)
same,AC50,[13],4.17 µM (active)
same,IC50,[14],10.5 µM (active)
same,fold change,[4]; [16],1.12 (inactive)
same,fold change,[4]; [17],1.32
same,cell count,[4]; [18],1290
same,cell count,[4]; [19],1150
same,z-score,[5],-0.65 (inactive)
Nc1ncnc2nc(-c3ccc(N4CCOCC4)nc3)cc(-c3cccc(Br)c3)c12,parasite load remaining,[6],57.8% (inactive)
same,viability,[6],155%
same,inhibition,[7],-6% (inactive)
same,fluorescence ratio (interference),[8],0.9 (inactive)
same,remaining activity,[1],93.4% (inactive)
same,outcome,[2],inactive
same,outcome,[3],inactive
same,outcome,[10],inactive
same,outcome,[13],inactive
same,fold change,[4]; [16],0.949 (inactive)
same,fold change,[4]; [17],1.03
same,cell count,[4]; [18],7250
same,cell count,[4]; [19],7640
same,z-score,[5],2.27 (active)
